# Rows were chosen to be rich in hits. Some 7.3% of all compounds tested hit in one or more screens of this group.
# ELG1 genotox: induces genotoxicity in HEK293T cells with luciferase-tagged ELG1; hit rate 1.3% among 330,000; HEK293T ELG1-luciferase reporter, luminescence, 16 h; Potency, µM (doses to about 46 µM), inactives show top-dose activity change, positive = activation, actives largely listed as activators; also: % of control where 0% means no effect; nearly all actives have a fitted effect of over 60% in size
#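 Luminescence read-out: rising ELG1-luciferase signal, reflecting elevated ELG1 protein under genetic stress, flags genotoxic compounds. Cells were treated for 16 hr at 37 °C before ONE-Glo detection.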
# Rab9 promoter act: activators of Rab9 promoter. hit rate 2.8% among 320,000. Huh7 Rab9 promoter-luciferase reporter, luminescence, 24 h. AID 485297. Potency, µM (series often up to 9.22 µM), without a hit: at the highest dose activation, negative = inhibition, actives largely listed as activators; also: % of control where 0% means no effect; nearly all actives have a fitted effect of over 60% in size
#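 Huh7 reporter line, Rab9 promoter upstream of luciferase. Compound exposure 24 h at 37 °C in reduced-serum medium with 10% FBS. Read-out: luminescence.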
# NPC1 promoter act: activators of NPC1 promoter. Huh7 NPC1 promoter luciferase reporter, 24 h. AID 485313. Potency, µM (titrated, usually from 9.22 µM), for inactives: at the top dose activation, most hits filed as activators. hit rate 2.4% among 320,000; also: % of control where 0% means no effect; nearly all actives have a fitted effect of over 60% in size
#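 Stably transfected Huh7 (NPC1 promoter→luciferase), 1500 cells/well in Opti-MEM + 10% FBS, 2 h settle, then compound 24 h at 37 °C. Luminescence after 10 min with Amplite reagent.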
# uPA generation: inhibitors of cell surface uPA generation; cell surface uPA generation assay, qHTS; hit rate 0.31% among 330,000; AID 540303; Potency, µM (top dose mostly 38.3 µM), without a hit: top-dose activity change, negative = inhibition, usual class: inhibitors; active = well fitted inhibition curve with a large enough effect; inconclusive = small, poorly fitted or top-dose-only effect; inactive = no such curve, though single readings can be large or run the other way; tested in mouse RAW 264.7 cells; also: % is scaled to controls: 0 for no effect and ±100 for the full control effect; nearly all actives have a fitted effect of over 55% in size
# SMN2 splice up: increases expression of the SMN2 splice variant. HEK293 SMN2-luciferase splicing reporter, luminescence, 30-36 h. Potency, µM (top dose mostly 46.1 µM), without a hit: at the top dose activity change, positive = activation, hits mostly activators. hit rate 2.8% among 210,000; also: % of control where 0% means no effect; nearly all actives have a fitted effect of over 55% in size
#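 qHTS luciferase splicing reporter: luminescence rises when SMN2 exon 7 is included in transfected HEK293 cells. Compound exposure lasted 30-36 h at 37C, with 4.5 mM final sodium butyrate as control, followed by a ONE-Glo read.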
# FLuc modulator: inhibits or activates purified firefly luciferase, miR-21 counter-screen; P08659; purified FLuc, Km substrates, luminescence inhibition; Potency, µM (titrated, usually from 57.5 µM), for the others: at the highest dose activity change, negative = inhibition, hits mostly inhibitors; hit rate 6.9% among 360,000; AID 588342;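 also: plate controls were vehicle for no effect and reference inhibitor for full effect; nearly all actives have a fitted effect of over 55% in size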
# Target sequence (P08659 whole entry, looked up): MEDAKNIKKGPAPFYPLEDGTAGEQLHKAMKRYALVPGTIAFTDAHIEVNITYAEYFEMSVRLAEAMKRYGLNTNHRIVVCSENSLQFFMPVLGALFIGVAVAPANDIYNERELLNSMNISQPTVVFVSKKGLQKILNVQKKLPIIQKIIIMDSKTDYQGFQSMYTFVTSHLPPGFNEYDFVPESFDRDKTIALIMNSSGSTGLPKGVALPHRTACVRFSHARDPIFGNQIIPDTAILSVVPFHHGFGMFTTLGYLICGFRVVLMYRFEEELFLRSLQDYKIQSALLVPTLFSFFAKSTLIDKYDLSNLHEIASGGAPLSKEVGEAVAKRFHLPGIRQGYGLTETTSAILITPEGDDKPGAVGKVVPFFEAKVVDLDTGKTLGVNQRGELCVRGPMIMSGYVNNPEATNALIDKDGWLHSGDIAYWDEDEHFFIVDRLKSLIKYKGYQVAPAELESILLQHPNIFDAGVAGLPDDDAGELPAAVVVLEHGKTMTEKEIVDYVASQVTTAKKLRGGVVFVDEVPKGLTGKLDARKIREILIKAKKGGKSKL
#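 Biochemical qHTS of compounds, final roughly 60 µM downward over six points, against 10 nM purified firefly luciferase using Km concentrations of substrates (10 uM D-luciferin, 10 uM ATP) in Tris acetate pH 7.5 buffer; luminescence output.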
# An asterisk follows results filed as active; ? = inconclusive; / = no result given; [ ] = dose if it differs, or a comment. Unless noted, calls follow the shape of the dose curve; as a rule, active = well fitted curve in the direction sought with a large enough effect; inconclusive = small, poorly fitted or top-dose-only effect, or another doubt; inactive = no such curve, though single readings can be large; an effect the other way counts as inactive or inconclusive. Potency is read from the fitted curve at half-maximal effect.
SMILES,ELG1 genotox,Rab9 promoter act,NPC1 promoter act,uPA generation,SMN2 splice up,FLuc modulator
O=S(=O)(NCc1nc2cccnc2n1Cc1ccccc1Cl)c1ccc2c(c1)CCCC2,/,/,/,/,/,-12.6%
C/C(=N/NC(=O)c1cc2ccccc2cc1O)C1C(=O)c2ccccc2C1=O,?,?,21.7%,7.7%,?,16.9µM*
COc1cccc(C(=O)OCC(=O)N2CCc3ccccc32)c1OC,?,27.1%,20.2%,-1.4%,/,10.7µM*
CC(C)c1ccc(/C=C/C(=O)Nc2nc3ccc([N+](=O)[O-])cc3s2)cc1,0.5%,-8.8%,-6.4%,-4.5%,-12.6%,5.3%
O=C(COc1ccc(-c2ccccc2)cc1)N/N=C/c1cc(O)ccc1Br,0.2%,1.1%,0.4%,-1.0%,1.6%[1.84 µM],10.7µM*
CCOC(=O)c1c(-c2ccc(C)s2)csc1N,-0.4%,-0.1%,-1.1%,15.9%,10.5%,-21.5%
CC1=C(C(=O)NCc2cccc(Br)c2)C2(CCCCC2)OC1=O,/,/,/,/,/,-7.4%
O=C1C2C(C(=O)N1/N=C/c1cc([N+](=O)[O-])ccc1O)C1C=CC2C12CC2 (configuration not stated),-1.5%,5.3%,-0.9%,-7.0%,1.4%,-16.3%
CCOc1ccc(NC(=O)c2oc3ccccc3c2NC(=O)c2cc(C)cc(C)c2)cc1,/,/,/,/,-9.4%,4.0%
Cc1nn(-c2ccccc2)c(C)c1/C=N/NC(=O)c1cc(-c2cccc3ccccc23)n[nH]1,-8.4%,-1.1%,-1.7%,-13.1%,3.8%,10.7µM*
Cc1cccc(NC(=O)Nc2cccc(C)n2)n1,2.9%,?,20.3%,-6.3%,7.9%,16.9µM*
Cc1ccc(SCCc2cc[n+](CC(=O)c3ccccc3)cc2)cc1,?,?,29.0%,0.8%,/,19µM*
COc1ccc(-c2nn(-c3ccccc3)cc2C(=O)N2CCOCC2)cc1,-4.6%,7.9%,-4.2%,-3.7%,-3.8%,6.1%
CCn1ccc(C(=O)NC2=NCCS2)n1,5.5%,15.3%,-1.5%,2.5%,44.2%,-15.6%
Cc1nn2c(-c3cccnc3)ccnc2c1-c1ccccc1,4.2%,28.8%,22.5%,-9.0%,17.5%,10.7µM*
O=C(O)c1ccccc1NC(=O)C1CCCO1 (configuration not stated),/,/,/,-7.3%,-0.7%,-2.0%
Cc1oc(=O)c(NC(=O)c2ccccc2)cc1C(C)O (configuration not stated),8.5%,10.9%,9.0%,-2.7%,/,6.8%
Cc1nc2cc(NC(=O)Nc3cccc4ccccc34)ccc2n1C,?,0.891µM*,3.16µM*,-11.7%,3.98µM*,0.953µM*
CC(C)CCn1c(=O)c2sccc2n2c(CCCC(=O)NCc3ccc(F)cc3)nnc12,/,/,/,/,/,-2.8%
COCCCNC(=O)Cn1nnc(-c2ccc(NC(=O)c3ccccc3F)cc2)n1,14.4%,26.5%,26.3%,1.6%,?,13.5µM*
COc1cc(/C=C2\CCc3c2nc2ccccc2c3C(=O)O)cc(OC)c1OC,23.1µM*,3.55µM*,2µM*,?,/,0.849µM*
O=C(CSc1nnc(SCc2ccc(Cl)cc2)s1)N/N=C/c1ccc(C(=O)O)cc1,1.7%,0.1%,9.8%,-0.3%,/,1.35µM*
COc1ccc(NC(=O)c2cccc(C(=O)Nc3ccc(OC)cc3)n2)cc1,16.0%,-2.2%,2.2%,/,-5.7%,5.36µM*
CCOc1cc(C)c(C(C)C)cc1S(=O)(=O)n1ccnc1CC,/,/,/,/,-9.3%,-17.1%
Cn1c(SCc2ccccc2)nnc1-c1cnccn1,19.9%,6.31µM*,17.7%,/,8.1%,-17.8%
SMILES,ELG1 genotox,Rab9 promoter act,NPC1 promoter act,uPA generation,SMN2 splice up,FLuc modulator
Clc1nc2c(ccc3ccccc32)[nH]1,10.8%,?,?,-1.4%,/,?
Cc1ccc(-c2nnc(-c3cc(C)on3)o2)cc1,3.26µM*,0.562µM*,0.794µM*,?,/,1.51µM*
CC1=C/C(=C\c2ccc3c(c2)OCO3)C(=O)S1,-2.4%,-0.6%,-5.8%,0.0%,-8.5%,19µM*
COc1ccc(C(=O)C(OC(=O)c2ccccc2Cl)c2ccccc2)cc1 (configuration not stated),?,3.98µM*,?,1.7%,64.8%,13.5µM*
CCn1ccnc1CN1CCN(CCC(C)C)C(CCO)C1 (configuration not stated),-0.9%,-5.3%,-1.5%,5.2%,/,4.4%
N#Cc1ccccc1Sc1ccccc1C(=O)Nc1ccc2ccccc2c1,-1.6%,-6.0%,-1.2%,-40.1%,-10.0%,-3.3%
O=C(N[C@@H](Cc1c[nH]c2ccccc12)C(=O)O)c1ccc(Cl)cc1,-4.0%,11.6%,-1.4%,0.3%,6.3%,16.9µM*
Cc1cc2nn(-c3ccc(F)cc3)nc2cc1N,1.64µM*,3.16µM*,2.51µM*,-6.9%,/,0.757µM*
OCc1ncc(-c2ccccc2)s1,10.9%,15.6%,12.3%,-2.6%,/,-11.9%
CCn1c(-c2cc(Br)cc(OC)c2O)nc2cc(S(=O)(=O)N(C)C)ccc21,-14.3%,-5.5%,-5.0%,/,-14.8%,-1.3%
Nc1cccc2c1C(=O)N(C(=O)/C=C/c1cccc(Br)c1)C2=O,7.8%,-7.9%,-8.3%,-1.4%,/,?
[N-]=[N+]=N[C@@H]1[C@H](O)[C@H](CO)O[C@@H]1n1cnc2c(N)ncnc21,/,/,/,/,-8.1%[9.22 µM],/
Cc1c2cnn(CC(=O)NC3CCCC3)c(=O)c2c(C)n1Cc1ccccc1,?,?,?,?,/,23.9µM*
COC(=O)C1=C(N)N(c2ccccc2F)C2=C(C(=O)CC(C)(C)C2)C1c1ccc(OC)c(OC)c1 (configuration not stated),-1.9%,-1.3%,-1.8%,-0.3%,13.4%,2.8%
O=C1OC(c2cccs2)=N/C1=C/c1ccc(-c2cccc(C(=O)O)c2)o1,?,-3.0%,2.6%,16.9%,5.8%,23.9µM*
O=C(c1ccccc1)c1ccc(OC(=O)C2CCCCC2)cc1,1.5%,-5.4%,0.5%,-23.2%,/,13.5µM*
CCC(CC)C(=O)Nc1ccc(S(=O)(=O)N2CCC(c3nc4ccccc4s3)CC2)cc1,/,/,/,/,/,-1.0%
CCCCOc1ccc(C(=O)Nc2nc3c(s2)CC(C)CC3)cc1 (configuration not stated),/,/,/,/,/,-13.1%
COc1ccc(OCC(=O)N/N=C/C=C/c2ccccc2)cc1,7.4%,-4.2%,0.7%,-8.4%,9.2%,4.78µM*
COc1ccc(NC(=S)Nc2ncccc2C)c(OC)c1,11.8%,?,?,-7.7%,?,9.53µM*
Cc1nnsc1C(=O)Nc1ccc(S(=O)(=O)N2CCC(C)CC2)cc1,2.9%,-18.2%,-10.9%,1.4%,/,1.6%
Cc1cc(C)c2oc(C(=O)Nc3nc4ccc(Cl)cc4s3)cc(=O)c2c1,/,/,/,/,0.8%,-13.7%
O=C(N/N=C/c1cccc2ccccc12)c1ccccc1Cl,5.9%,2.7%,-2.3%,0.7%,/,7.57µM*
COc1cc(/C=N/NC(=O)c2c(C)nc3ccc(Cl)cn23)cc(OC)c1OC,1.5%,-7.0%,-1.8%,3.6%,/,-0.9%

# Compound activity deposited in PubChem BioAssay by National Center for Advancing Translational Sciences (NCATS).
